PubChem BioAssay (NCI)
About 83,000 compounds went through this panel and 20% of them were active in at least one assay; those are over-represented in the sample as a whole.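 Percent growth is the endpoint: 0 to 100 indicates growth inhibition (40 means 60% inhibition), 0 means no net growth, and negative values indicate cell death.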 Activity calls are given as the source filed them. The calls were made as follows: active = growth percent below 10; inactive = the rest.

Experiments:
Assay in all cases: NCI-60 one-dose screen, 48 h (100 = growth as untreated, 0 = no growth, -100 = all killed)
T-47D breast = details: 10 µM unless noted
BT-549 breast = details: 10 µM unless noted
MDA-MB-435 melanoma = details: 10 µM unless noted
SW-620 colon = details: 10 µM unless noted
MCF7 breast = details: 10 µM unless noted
HCT-116 colon = details: 10 µM unless noted
HCC-2998 colon = details: 10 µM
KM12 colon = details: 10 µM unless noted

Measured: growth

CCN1CCN(c2nc(C)cc(N(CCNc3ccnc4cc(Cl)ccc34)Cc3ccc4c(c3)OCO4)n2)CC1
inactive: BT-549 breast 21.5% | MCF7 breast 23.8% | HCT-116 colon 10.3%
active: T-47D breast -51.7% | MDA-MB-435 melanoma -72.5% | SW-620 colon 3.4% | HCC-2998 colon -29.8%

CC#CC(=O)N1CCC[C@H]1c1nc(-c2ccc(C(=O)Nc3ccccn3)cc2)c2c(N)nccn12
inactive: T-47D breast 58.1% | BT-549 breast 84.5% | MDA-MB-435 melanoma 91.5% | SW-620 colon 112% | MCF7 breast 77.5% | HCT-116 colon 83.7%

CCCCCCCCCCCC[n+]1ccccc1
inactive: SW-620 colon 10.7%
active: T-47D breast 4.67% | BT-549 breast -37.4% | MDA-MB-435 melanoma -16.5% | MCF7 breast 5.23% | HCT-116 colon 6.26% | HCC-2998 colon 9.96%

CNC(=O)c1cc(Oc2ccc3nc(NC(=O)Nc4ccc(Cl)c(C(F)(F)F)c4)sc3c2)ccn1
inactive: BT-549 breast 17.4% | MDA-MB-435 melanoma 12.9% | SW-620 colon 21.5% | MCF7 breast 20.8% | HCC-2998 colon 46.6%
active: T-47D breast -2.44% | HCT-116 colon -22%

C=CC(=O)Nc1cccc(Nc2nc(Nc3ccc(N4CCN(C(C)=O)CC4)cc3OC)ncc2C(F)(F)F)c1
active: T-47D breast -5.01% | SW-620 colon 2.57% | MCF7 breast 4.41%
inactive: BT-549 breast 19.7% | MDA-MB-435 melanoma 23.1% | HCT-116 colon 12% | HCC-2998 colon 34.7%

Cc1cc(N(CCNc2ccnc3cc(Cl)ccc23)Cc2ccc3c(c2)OCO3)nc(N2CCCC2)n1
inactive: KM12 colon 44.9%
active: T-47D breast -36.4% | BT-549 breast -7.74% | MDA-MB-435 melanoma -69.5% | SW-620 colon 8.91% | MCF7 breast 7.77% | HCT-116 colon -68.8% | HCC-2998 colon -24.4%

Cc1[nH]c(/C=C2\C(=O)Nc3ccc(F)cc32)c(C)c1C(=O)NC[C@H](O)CN1CCOCC1
inactive: T-47D breast 59.5% | BT-549 breast 37.8% | MDA-MB-435 melanoma 18.6% | SW-620 colon 11.8% | MCF7 breast 38.4% | HCT-116 colon 10.7% | HCC-2998 colon 41%

Nc1ncnc2c1c(-c1cccc(OCc3ccccc3)c1)cn2C1CC(CN2CCC2)C1 (stereo unspecified)
active: T-47D breast -38.2% | MDA-MB-435 melanoma -43.6% | SW-620 colon 3.94% | MCF7 breast -22% | HCT-116 colon 9.54% | KM12 colon 6.66%
inactive: BT-549 breast 33% | HCC-2998 colon 17%

CC[n+]1c(/C=C/C=C2\N(C)c3ccccc3C2(C)C)sc2ccccc21
active: T-47D breast 4.61% | BT-549 breast -2.69% | MDA-MB-435 melanoma 4.07% | MCF7 breast -26.9% | HCT-116 colon 7.25% | KM12 colon 3.17%
inactive: SW-620 colon 17% | HCC-2998 colon 32.2%

C=CCCCOC1[C@H](OCc2ccccc2)C(OCc2ccccc2)C(OC)O[C@@H]1CNC(=O)c1cccc(I)c1 (stereo partly specified)
inactive: T-47D breast 33.4% | BT-549 breast 57.5% | MDA-MB-435 melanoma 44.7% | SW-620 colon 32.6% | MCF7 breast 20.4% | HCT-116 colon 19.8% | HCC-2998 colon 86.7% | KM12 colon 38.5%

Cc1cccc(NC(=O)[C@@H]2c3ccccc3C(=O)N(c3ccc(Cl)cc3)[C@H]2c2ccc(Cl)cc2)n1
inactive: T-47D breast 41.6% | BT-549 breast 63.3% | MDA-MB-435 melanoma 46.6% | SW-620 colon 40.6% | MCF7 breast 40.9% | HCT-116 colon 26.2% | HCC-2998 colon 50.6% | KM12 colon 34.5%

Cc1cc(O)c2c(c1)C1OC(=O)CCCCCN1C1=C2C(=O)c2cccc(OC3CC(O)C(O)C(C)O3)c2C1=O (stereo unspecified)
inactive: T-47D breast 85.6% | BT-549 breast 83.6% | MDA-MB-435 melanoma 13.1% | SW-620 colon 99.9% | MCF7 breast 17.7% | HCT-116 colon 24.5% | HCC-2998 colon 73% | KM12 colon 83.4%

CNC(=O)CN1CCC(Oc2cc3c(Nc4cccc(Cl)c4F)ncnc3cc2OC)CC1
inactive: BT-549 breast 93.5% | MDA-MB-435 melanoma 98.2% | SW-620 colon 71.5% | MCF7 breast 51.1% | HCT-116 colon 54.7% | HCC-2998 colon 83.2% | KM12 colon 81.4%
active: T-47D breast -11.2%

COc1ncc(-c2ccc3nccc(-c4ccnnc4)c3c2)cc1NS(=O)(=O)c1ccc(F)cc1F
active: T-47D breast -25.3% | BT-549 breast -31.7% | MDA-MB-435 melanoma -78% | SW-620 colon -30.9% | MCF7 breast 8.48% | HCT-116 colon -48.7% | HCC-2998 colon -78.4% | KM12 colon -60.5%

Cn1ccnc1C(=O)/C=C/c1ccc(CC(=O)Nc2ccc(C(F)(F)F)cc2)cc1
active: T-47D breast 3.52% | BT-549 breast 3.71% | SW-620 colon 7.25% | MCF7 breast 8.41% | HCT-116 colon 6.67% | HCC-2998 colon 0.221% | KM12 colon 4.24%
inactive: MDA-MB-435 melanoma 30.6%

CC(C)(C)c1nc(-c2cccc(NS(=O)(=O)c3c(F)cccc3F)c2F)c(-c2ccnc(N)n2)s1
inactive: T-47D breast 92.6% | BT-549 breast 118% | MDA-MB-435 melanoma 87.3% | SW-620 colon 73.3% | MCF7 breast 79.7% | HCT-116 colon 48.1% | HCC-2998 colon 85.1% | KM12 colon 44.6%

COC(=O)[C@]12CC[C@@H](C)[C@H](C)[C@@H]1C1=CC[C@@H]3[C@@]4(C)C(c5cnco5)=C[C@@](C)(CO)C4=CC[C@@]3(C)[C@]1(C)CC2
inactive: T-47D breast 14.7% | BT-549 breast 56.4% | MDA-MB-435 melanoma 60.5% | SW-620 colon 50.9% | MCF7 breast 37.1% | HCT-116 colon 22.6% | HCC-2998 colon 45.5% | KM12 colon 37.2%

COCc1c(-c2ccc(NC(=O)Nc3cc(C(F)(F)F)ccc3F)c(F)c2)c2c(N)ncnn2c1CN1CCOCC1
active: T-47D breast -27% | BT-549 breast -39.5% | MDA-MB-435 melanoma -68.8% | SW-620 colon -0.244% | MCF7 breast -22.9% | HCT-116 colon -1.82% | HCC-2998 colon -52.1% | KM12 colon -37.2%

COc1cc2c(Nc3ccc(Br)cc3F)ncnc2cc1OCC1CCN(C)CC1
active: T-47D breast -22.9% | MDA-MB-435 melanoma -42.8%
inactive: BT-549 breast 42.9% | SW-620 colon 31.8% | MCF7 breast 31.3% | HCT-116 colon 24.3% | HCC-2998 colon 19.3% | KM12 colon 38.1%

CN(C)C/C=C/C(=O)Nc1cc2c(Nc3ccc(F)c(Cl)c3)ncnc2cc1O[C@H]1CCOC1
active: T-47D breast -6.55% | BT-549 breast -1.8% | MDA-MB-435 melanoma 2.71% | SW-620 colon -22.6% | MCF7 breast 3.59% | HCT-116 colon -59.8% | HCC-2998 colon -71% | KM12 colon -0.867%

Cc1ccc(Nc2nccc(N(C)c3ccc4c(C)n(C)nc4c3)n2)cc1S(N)(=O)=O
active: T-47D breast 4.07% | HCT-116 colon 3.7% | HCC-2998 colon -5.85%
inactive: BT-549 breast 25.8% | MDA-MB-435 melanoma 19.3% | SW-620 colon 19.3% | MCF7 breast 32.3% | KM12 colon 15%

COc1cc2cc(NCc3ccc(Cl)cc3)nc(C)c2cc1OC
active: HCT-116 colon 8.8%
inactive: T-47D breast 47.1% | BT-549 breast 30.8% | MDA-MB-435 melanoma 10.9% | SW-620 colon 19.3% | MCF7 breast 51.8% | HCC-2998 colon 27.2% | KM12 colon 37.2%

COc1cc2nccc(Oc3ccc(NC(=O)C4(C(=O)Nc5ccc(F)cc5)CC4)cc3)c2cc1OC
inactive: BT-549 breast 32.8% | MCF7 breast 15.6% | HCC-2998 colon 30.5%
active: T-47D breast -14% | MDA-MB-435 melanoma 8.75% | SW-620 colon -27.3% | HCT-116 colon 1.99% | KM12 colon 7.5%

CC[C@H](Nc1ncnc2nc[nH]c12)c1nc2cccc(F)c2c(=O)n1-c1ccccc1
active: T-47D breast -4.25%
inactive: BT-549 breast 40.2% | MDA-MB-435 melanoma 82.6% | SW-620 colon 78.3% | MCF7 breast 54.4% | HCT-116 colon 65.5% | HCC-2998 colon 85.9% | KM12 colon 84.6%

Cc1csc(-c2nnc(Nc3ccc(Oc4ncccc4-c4ccnc(N)n4)cc3)c3ccccc23)c1
inactive: T-47D breast 30.5% | BT-549 breast 60.4% | MDA-MB-435 melanoma 31.9% | SW-620 colon 20.3% | MCF7 breast 12% | HCT-116 colon 22.1% | HCC-2998 colon 36.1% | KM12 colon 19.2%

CCNCCNc1cc(-c2ccc(Cl)c(Cl)c2)c(C#N)c2nc3ccccc3n12
active: T-47D breast -60.8% | BT-549 breast -70.5% | MDA-MB-435 melanoma -95% | SW-620 colon -67.3% | MCF7 breast -72% | HCT-116 colon -87.3% | HCC-2998 colon -87.1% | KM12 colon -86.6%

Cc1ccc(-n2nc(C(C)(C)C)cc2NC(=O)NCc2cc(F)ccc2Oc2ccc3c(cnn3CCO)c2)cc1
inactive: BT-549 breast 21.3% | SW-620 colon 25.7% | HCC-2998 colon 19.9%
active: T-47D breast -3.04% | MDA-MB-435 melanoma 7.09% | MCF7 breast 7.9% | HCT-116 colon 6.75% | KM12 colon 8.7%

Cc1nc2ccc(-n3ncc(C(=O)c4cc5ccccc5[nH]4)c3N)cc2[nH]1
inactive: T-47D breast 34.9% | BT-549 breast 54% | MDA-MB-435 melanoma 62.8% | SW-620 colon 43.7% | MCF7 breast 44.2% | HCT-116 colon 27.1% | HCC-2998 colon 68.8% | KM12 colon 17.3%

CO[C@H]1C[C@@H]2CC[C@@H](C)[C@@](O)(O2)C(=O)C(=O)N2CCCC[C@H]2C(=O)O[C@H]([C@H](C)C[C@@H]2CC[C@@H](O)[C@H](OC)C2)CC(=O)[C@H](C)/C=C(\C)[C@@H](O)[C@@H](OC)C(=O)[C@H](C)C[C@H](C)\C=C/C=C/C=C/1C
active: T-47D breast -5.21% | MCF7 breast 7.85%
inactive: BT-549 breast 20.3% | MDA-MB-435 melanoma 36.9% | SW-620 colon 51.3% | HCT-116 colon 39.5% | HCC-2998 colon 58.6% | KM12 colon 42.8%

O=C(Nc1ccc(Nc2ncnc3sc4c(c23)CCOC4)cc1)Nc1ccc(Cl)c(C(F)(F)F)c1
inactive: T-47D breast 81.8% | BT-549 breast 89.1% | MDA-MB-435 melanoma 99.1% | SW-620 colon 121% | MCF7 breast 90.5% | HCT-116 colon 77.5% | HCC-2998 colon 106% | KM12 colon 86.4%

CCc1ccc(/C=C/c2ccc(O)c3ncccc23)[n+](C)c1
inactive: T-47D breast 31.2% | BT-549 breast 65.9% | MDA-MB-435 melanoma 59.4% | SW-620 colon 40.7% | MCF7 breast 53.8% | HCT-116 colon 18.3% | HCC-2998 colon 31.6% | KM12 colon 40.2%
